PP1 counter: blocks human PP1-alpha phosphatase, a PP5 counter-screen; AID 2235; P62136; purified PP1alpha, OMFP fluorescence; inhibition, % at 6.7 µM; 320,000 tested, 0.9% active;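 active means inhibition above the mean inhibition of all tested compounds plus 3 SD, computed separately for each screening campaign, cut at about 15% in these data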
PAFAH1B3 FP inh: blocks human PAF acetylhydrolase 1B catalytic subunit 3 | Q15102 | recombinant PAFAH1B3, FP-rhodamine probe, fluorescence polarization | inhibition, % at 3.39 µM | 340,000 tested, 0.28% active | AID 492972;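 active means inhibition above the screen-wide average of all tested compounds plus 3 SD, cut at about 25% in these data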;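 further: 0% = enzyme with DMSO only and 100% = wells lacking PAFAH1B3 protein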
PAFAH1B2 FP inh: PAFAH1B2 (human) inhibition | inhibition, % at 3.39 µM | AID 492953 | P68402 | 340,000 tested, 1.2% active | recombinant PAFAH1B2, FP-rhodamine activity probe, fluorescence polarization;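 active means inhibition above the mean of all tested compounds plus 3 SD, cut at about 24% in these data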;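 further: 0% = enzyme with DMSO and 100% = wells lacking PAFAH1B2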
Target sequence (P68402 whole entry, looked up): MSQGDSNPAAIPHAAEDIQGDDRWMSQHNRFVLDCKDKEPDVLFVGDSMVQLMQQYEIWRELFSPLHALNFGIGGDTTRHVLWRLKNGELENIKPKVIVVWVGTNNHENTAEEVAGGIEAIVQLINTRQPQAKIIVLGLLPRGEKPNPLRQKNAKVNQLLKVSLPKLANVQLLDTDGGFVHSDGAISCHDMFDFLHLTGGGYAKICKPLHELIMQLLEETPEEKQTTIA
PAFAH2 FP inh: PAFAH2 (human) inhibition; 340,000 tested, 0.99% active; Q99487; inhibition, % at 3.39 µM; recombinant PAFAH2, FP-rhodamine activity probe, fluorescence polarization;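 active means inhibition above the mean over all tested compounds plus 3 SD, cut at about 30% in these data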;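 further: inhibitors block probe labeling of enzyme so polarization drops; 0% = enzyme with DMSO and 100% = wells lacking PAFAH2 protein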
pPAFAH inh: inhibitors of human plasma PAF acetylhydrolase (pPAFAH). 330,000 tested, 1.5% active. AID 463082. recombinant pPAFAH, FP-rhodamine probe fluorescence polarization. inhibition, % at 3.39 µM;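 active means inhibition above the mean inhibition across the screen plus 3 SD, cut at about 25% in these data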;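 further: inhibitors block binding of the rhodamine activity-based probe so polarization drops; 0% = enzyme with DMSO and 100% = wells lacking pPAFAH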
Target sequence (Q13093 whole entry, looked up): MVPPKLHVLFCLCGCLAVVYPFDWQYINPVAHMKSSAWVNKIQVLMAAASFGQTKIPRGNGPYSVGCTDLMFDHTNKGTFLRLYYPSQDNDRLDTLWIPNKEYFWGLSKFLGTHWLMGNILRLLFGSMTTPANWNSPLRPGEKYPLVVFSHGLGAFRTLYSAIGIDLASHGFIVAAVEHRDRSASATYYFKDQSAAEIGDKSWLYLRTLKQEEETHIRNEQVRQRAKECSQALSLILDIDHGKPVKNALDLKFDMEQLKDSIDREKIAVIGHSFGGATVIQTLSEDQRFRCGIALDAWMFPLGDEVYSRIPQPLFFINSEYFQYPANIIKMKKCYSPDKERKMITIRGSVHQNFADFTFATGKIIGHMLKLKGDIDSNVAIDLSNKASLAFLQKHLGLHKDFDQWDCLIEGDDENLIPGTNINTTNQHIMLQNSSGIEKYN
PP5 inh: PP5 (human) phosphatase inhibition; P53041; purified PP5c, OMFP substrate fluorescence; 320,000 tested, 0.18% active; inhibition, % at 6.7 µM;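 active means inhibition above the campaign's mean inhibition across all tested compounds plus 3 SD, cut at about 9.5% in these data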;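 further: 0% = DMSO only and 100% = 100 µM cantharidin control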
Numbers without * were called inactive; . = not tested or not shown. Sampled rows, rich in hits. Any-hit rate of the full collection: about 3.4%.

SMILES	PP1 counter	PAFAH1B3 FP inh	PAFAH1B2 FP inh	PAFAH2 FP inh	pPAFAH inh	PP5 inh
O=C(Cc1cccc2ccccc12)Nc1cc(C(=O)O)cc(C(=O)O)c1	-3.6	8.6	12.1	2.3	5.3	1.3
CN(C)S(=O)(=O)c1cccc(NC(=S)NC(=O)c2ccco2)c1	.	4.4	-1.0	1.4	.	.
Cc1ccc(C2=C(O)C(=O)C(c3ccc(C)cc3)=C(O)C2=O)cc1	.	65.1*	40.5*	62.7*	.	.
CCc1ccc(OC)c(S(=O)(=O)Nc2ccc(Cc3ccncc3)cc2)c1	2.6	3.4	11.5	-0.2	26.4*	4.3
O=C(Nc1ccccc1Cl)Oc1ccc(-c2ccccc2)cc1	-2.8	6.7	60.4*	-0.9	5.8	0.1
O=C(CC1C(=O)NCCN1CC1CCCCC1)NCc1cc(F)ccc1F (stereo not drawn)	-2.1	-2.0	5.2	5.5	3.1	-0.5
COc1cc(CN(CC(C)C)S(=O)(=O)c2ccccc2Br)cc(OC)c1	.	0.0	6.0	-1.2	-5.1	.
O=C(O)c1cccc(S(=O)(=O)Nc2ccccc2Cl)c1	-3.9	-4.2	4.6	3.2	4.3	1.3
CCN(CC)c1ccc(CNCc2cccs2)cc1	17.4*	3.0	-3.4	-6.9	19.2	1.2
COc1ccc(N2C(=O)C(OC(C)=O)C2c2ccc(C)cc2)cc1 (stereo not drawn)	0.3	-0.5	3.0	3.9	3.0	4.2
O=C(N/N=C/c1ccncc1)c1cc([N+](=O)[O-])cc([N+](=O)[O-])c1O	0.3	14.5	2.7	-5.1	32.2*	-0.5
O=C(Oc1c(-c2ccccc2)c(=O)n2c3c(cccc13)CC2)c1ccccc1	4.3	.	.	.	26.3*	1.9
O=C(Nc1ccc2c(c1)CCC2)c1cccc(S(=O)(=O)N2CCN(c3ccccc3)CC2)c1	8.6	0.1	-9.1	-9.3	-4.7	1.6
CN(C)CCO[C@@H](c1ccc(Cl)cc1)c1ccccn1	-0.8	4.8	-1.0	-2.2	27.3*	-0.7
CC(=O)c1sc(N/N=C\c2c(O)ccc3ccccc23)nc1C	4.2	12.1	7.5	18.4	34.3*	3.1
NC(=O)[C@@H]1CCOc2c(F)cc([N+](=O)[O-])cc2C(=O)N[C@@H](CO)C(=O)NCC(=O)N1	-2.9	-11.3	4.0	2.0	0.6	0.8
CC1=C(O)C(=O)C(C2=C(O)C(=O)C(C)=C(O)C2=O)=C(O)C1=O	.	18.4	5.7	6.2	.	.
COc1cccc([C@@H]2CC=C(C(=O)O)[C@H](c3ccc(C)cc3)N2S(=O)(=O)c2ccc(C)cc2)c1	.	3.8	27.1*	-8.8	2.9	.
CCOC(=O)C1=C(Cn2ccc(C(F)(F)F)n2)NC(=O)NC1c1ccc2c(c1)OCO2 (stereo not drawn)	0.0	4.4	4.7	5.3	-3.9	3.6
Cc1ccc(S(=O)(=O)NCCc2cc3ccc(C)cc3[nH]c2=O)cc1	-0.7	-0.5	27.2*	-14.4	7.2	1.4
Cc1ccc(NS(=O)(=O)c2ccc(NC(=O)c3ccccc3C(=O)O)cc2)c(C)c1	3.8	4.2	10.7	4.2	33.6*	1.9
CCCNC(=O)Cn1cnc2sc(C(=O)NCCN(CC)CC)c(C)c2c1=O	16.3*	3.1	-2.0	-0.5	2.5	4.7
OC(c1ccc(F)cc1)(C1CCCCC1)C(CN1CCOCC1)c1ccccc1 (stereo not drawn)	1.4	10.8	35.4*	1.5	7.3	2.2
NC(Cc1ccc(O)c([N+](=O)[O-])c1)C(=O)O (stereo not drawn)	-1.8	12.2	0.5	3.0	-11.0	-5.1
Cc1cc(Nc2ccccc2)nn1C(=O)c1ccc(Br)cc1	2.4	9.8	27.1*	-1.2	11.1	0.8
SMILES	PP1 counter	PAFAH1B3 FP inh	PAFAH1B2 FP inh	PAFAH2 FP inh	pPAFAH inh	PP5 inh
COc1ccc(C2=NN(C(=O)CN3CCCC3)C(c3ccc(OC)cc3)C2)cc1 (stereo not drawn)	0.1	.	.	.	3.9	-0.6
COC(=O)C1=C(C)NC2=C(C(=O)c3ccccc32)C1c1cccc(OC)c1 (stereo not drawn)	7.9	10.0	3.4	11.0	4.7	-0.7
COc1ccc(-n2c(O)c(/C=N/NS(=O)(=O)c3ccc(C)cc3)c3ccccc3c2=O)cc1OC	0.5	-42.8	-20.8	-50.6	-4.3	1.0
CN(C)C=NC(=O)c1cc(C(=O)c2ccc(Cl)cc2Cl)c[nH]1	-3.6	.	.	.	2.1	-0.6
CC(C)C(=O)NC(c1ccco1)c1ccc2cccnc2c1O (stereo not drawn)	1.0	16.5	11.2	0.9	5.9	-0.4
O=C(N/N=C/c1cc([N+](=O)[O-])ccc1O)Nc1ccccc1	3.4	3.3	31.6*	3.2	13.2	-1.8
O=C(NCC1([N+](=O)[O-])CN(C(=O)c2ccccc2)CN(C(=O)c2ccccc2)C1)c1ccccc1	1.6	7.6	-4.0	3.1	0.4	1.0
COc1cc(C2NC(=O)NC(C)=C2C(=O)OC(C)(C)C)ccc1OCC(N)=O (stereo not drawn)	-1.7	-0.2	15.4	-1.1	-1.8	-0.6
Cc1ccc(C(=O)NCCN2C3=NC[C@@H](Cc4ccccc4)N3C[C@H]2Cc2ccc(O)cc2)cc1Br	15.0	3.8	4.7	-4.0	-1.7	4.9
CCCCn1c(N)c(N(CC(C)C)C(=O)c2ccc(S(=O)(=O)N3CCCCCC3)cc2)c(=O)[nH]c1=O	-1.8	5.6	6.9	-0.4	1.7	-0.5
Cc1c(C(=O)N2CCC2)oc2ccc(Cl)cc12	.	10.9	1.3	-4.5	-0.4	.
O=C(O)c1ccc(CN(c2ccccc2)S(=O)(=O)c2ccccc2)cc1	-2.3	4.0	2.0	3.9	4.6	0.7
O=C(NCCc1ccccc1)C1CCC(CNS(=O)(=O)c2ccccc2)CC1 (stereo not drawn)	16.2*	2.6	3.0	-4.3	4.2	2.7
COc1ccc(/C=N/Nc2nonc2N)c(OC)c1	2.6	8.0	8.4	0.4	3.1	2.8
O=C(NC(NC(=S)Nc1ccc(Cl)cc1Cl)C(Cl)(Cl)Cl)c1cccc([N+](=O)[O-])c1 (stereo not drawn)	15.4*	-17.8	-13.0	-43.3	-48.6	3.2
CC1CCN(C(=O)CSc2ccc(-c3ccc4c(c3)OCCO4)nn2)CC1	5.5	3.9	9.4	-7.2	-4.8	2.2
CCCCNC(=O)Oc1c(Br)cc2sc(=O)oc2c1Br	2.8	.	.	.	52.4*	-0.1
COc1ccc(N(Cc2ccccc2)S(=O)(=O)c2cc(C(=O)O)ccc2Cl)cc1	-2.1	-1.3	3.3	-3.3	-2.8	1.2
N#CC1(NC(=O)COC(=O)C2=COCCO2)CCCCC1	-3.2	32.5*	18.6	92.2*	2.8	2.3
Oc1c(N=Nc2ccc(F)cc2)ccc2ccccc12	-4.2	-28.9	-10.1	-24.0	5.0	-2.1
Cc1ccc(-c2cc(C(=O)O)c3cc(Br)ccc3n2)o1	2.2	9.7	23.4	12.2	27.6*	-1.4
C=CCc1cccc(/C=N/NC(=O)C(C)Nc2cccc(C)c2)c1O (stereo not drawn)	5.4	13.8	2.6	-4.6	7.3	8.0
